Experimental data as given in PubChem BioAssay AID1671190 (National Center for Advancing Translational Sciences (NCATS), 2021).
Among all 580,000 compounds or so, about 6,100 (1.1%) were called active. Inconclusive results (about 15%) are left out. The full list was thinned out, with actives kept by preference. Values without a mark were called inactive. The call rests on the fitted dose curve; in most records, active means well fitted inhibition curve with a large enough effect; inconclusive means small, poorly fitted or top-dose-only effect, or another doubt; inactive means no such curve, though single readings can be large or run the other way.

What follows are molecules tested against Polyunsaturated fatty acid lipoxygenase ALOX12 (Homo sapiens) (UniProt P18054) (assay: Primary qHTS assay for inhibitors of human arachidonate 12S-lipoxygenase (ALOX12): Round 2). Details: purified 12hLO, xylenol orange hydroperoxide absorbance; series mostly up to 108 µM; activity change, negative = inhibition: at the top concentration.
In short: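 Purified human 12hLO at 150 nM in 25 mM Hepes, 0.01% Triton X-100, pH 7.0, preincubated 15 min at room temperature with compound. Reaction started with 40 uM arachidonic acid, 30 min at room temperature. Hydroperoxide measured by Fe-xylenol orange, 573/405 nm absorbance ratio.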
On the % scale 0 is the no-effect control and ±100 the full control effect; potency means the concentration at half of the fitted maximal effect.

Polyunsaturated fatty acid lipoxygenase ALOX12 (Homo sapiens), sequence (P18054 whole entry, looked up): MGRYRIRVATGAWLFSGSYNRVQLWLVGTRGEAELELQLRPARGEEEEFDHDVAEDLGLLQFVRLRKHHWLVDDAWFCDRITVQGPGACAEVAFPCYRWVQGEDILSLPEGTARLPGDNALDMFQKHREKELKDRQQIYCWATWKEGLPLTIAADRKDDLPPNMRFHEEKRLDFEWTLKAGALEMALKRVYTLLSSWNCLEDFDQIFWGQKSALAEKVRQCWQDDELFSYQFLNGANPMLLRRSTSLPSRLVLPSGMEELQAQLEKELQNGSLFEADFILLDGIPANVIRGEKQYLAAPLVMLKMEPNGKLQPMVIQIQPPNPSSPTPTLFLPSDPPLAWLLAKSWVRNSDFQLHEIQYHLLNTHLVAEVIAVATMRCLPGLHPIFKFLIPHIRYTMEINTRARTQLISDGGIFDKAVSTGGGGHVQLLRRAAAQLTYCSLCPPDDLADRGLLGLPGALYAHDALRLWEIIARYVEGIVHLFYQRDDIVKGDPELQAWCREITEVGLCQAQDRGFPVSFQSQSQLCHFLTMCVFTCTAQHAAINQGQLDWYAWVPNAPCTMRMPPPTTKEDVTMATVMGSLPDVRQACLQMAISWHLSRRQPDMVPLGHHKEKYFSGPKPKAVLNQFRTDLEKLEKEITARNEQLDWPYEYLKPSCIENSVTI

SMILES | activity change, negative = inhibition | Potency
CC(=O)N1CCN(C(=O)Cn2c(-c3ccccc3)cc3ccccc32)CC1 | -56.7% | 
COc1ccc(S(=O)(=O)N2CCC(C(=O)Nc3cccc(C)c3)CC2)c2cccnc12 | 26.8% | 
CCOc1ccc(C(=O)NCc2n[nH]c(=O)c3ccccc23)cc1OCC | 10.8% | 
O=C(NC(=S)Nc1cccc2c(O)cccc12)c1cccc(Br)c1 |  | 17.8 µM (active)
O=c1cc(-c2cccnc2)nc2n(Cc3cccc(F)c3)c3ccccc3n12 | 55.1% | 
COc1ccc(C(=O)NCC[N+](C)(C)C)cc1 |  | 39.8 µM (active)
COc1ccccc1NC(=O)c1cc2c(OC)c(OC)c(OC)cc2[nH]1 | 17.8% | 
N#Cc1ccccc1S(=O)(=O)N1CCN(C(=O)c2cc(-c3ccccc3)nn2-c2ccccc2)CC1 | -13.3% | 
CCCCc1cc(C[C@H]2CNCC[C@H]2CC(=O)N(CC)CC)no1 | 15.8% [at 176 µM] | 
Cc1ccc(NC(=O)c2oc(=O)c3ccccc3c2-c2ccccc2)c(C)c1 | -8.51% | 
CC(C)Cn1nc(C(=O)OCC(=O)Nc2ccc(OC(F)(F)F)cc2)c2ccccc2c1=O | 3.44% | 
COC(=O)c1ccc2c(c1)nc1n2[C@@H](CNCc2cccc(OC)n2)COC1 | -2.06% [at 176 µM] | 
Cc1cccc(NC(=O)CN2CC3CC(C2)[C@H]2CCCC(=O)N2C3)c1 (stereo partly specified) | 15.5% | 
O=C(/C=C(O)/C=C/c1ccc(O)cc1)/C=C/c1ccc(O)cc1 |  | 28.2 µM (active)
COc1ccc(-c2nc(CSCC(=O)N(C)c3ccccc3)co2)cc1 | -7.47% | 
CSc1nnc(-c2ccncc2)n1CCCN1CCCC1=O |  | 15.8 µM (active)
Cc1nn(-c2ccc(C(C)C)cc2)c(C)c1[C@@H]1C=C[C@@H](NC(=O)Nc2ccccc2)C1 | 35% [at 176 µM] | 
CCOc1cc2[nH]c(=O)n(Cc3ccc(C(=O)NCCN(CC)CC)cc3)c(=O)c2cc1OCC | 8.46% | 
CCn1cc(CN2CCCC23CCN(c2ccc(C(F)(F)F)cn2)CC3)cc1C#N | 52.7% | 
O=C(Nc1cccnc1)c1cc(-c2ccc(F)cc2)nc2ccccc12 | -4.09% | 
CCOC(CNC(=O)c1ccc2c(c1)ncn2-c1cccc(C)c1)OCC | -11.6% | 
COc1cccc(CN2CCCN(Cc3ccncc3)C(c3ccccc3)CC(=O)NCC2)c1OC (stereo unspecified) | 67.7% | 

SMILES | activity change, negative = inhibition | Potency
O=C(Nc1nc(-c2ccco2)c(-c2ccco2)s1)c1ccco1 |  | 31.6 µM (active)
O=C(NC(Cc1ccccc1)C(=O)O)c1cccc(C(F)(F)F)c1 (stereo unspecified) | -18.9% | 
Cn1cc(C(=O)N2CCC(C(N)=O)CC2)c2ccccc21 | -6.34% | 
CSc1nnnn1-c1ccc(C(=O)Nc2ccccc2F)cc1 | 0.435% | 
CNC(=O)C(=O)NC1CC(C)(C)NC(C)(C)C1 | 12.8% | 
Cc1nonc1OCCNC1CCC2(CCNCC2)CC1 | -26.4% | 
CN(C)C(=O)c1nc2ccc(Cl)cn2c1CNCc1cccc(OC(F)(F)F)c1 | -10% | 
O=C(c1cccc(F)c1)N1CCN(c2ccc([N+](=O)[O-])c3cccnc23)CC1 |  | 39.8 µM (active)
CCOc1ccc(C(C)NC(=O)Cn2c(=O)c3c(ncn3C)n(C)c2=O)cc1 (stereo unspecified) | 4.67% | 
Cn1c(=O)n(C)c2cc(SCc3ccco3)c(NC(=O)c3ccc(C(C)(C)C)cc3)cc21 |  | 8.91 µM (active)
CN(Cc1ccccc1N1CCCC1)C(=O)c1ccc(S(=O)(=O)N2CCOCC2)cc1 | 7.09% | 
CCN(CC)CCCCNc1ncc2c(n1)N(C)C(=O)N(c1c(Cl)c(OC)cc(OC)c1Cl)C2 |  | 34.3 µM (active)
CCc1nc2ccc(C(=O)NCc3ccc(OC)cc3)cn2c1N(CC)Cc1cccc(Br)c1 | -13.1% | 
COc1ccc(NC(=O)c2cn(-c3ccccc3)nc2SC)cc1 | -7.47% | 
Cc1ccc(S(=O)(=O)C(C#N)c2nc3ccccc3nc2N2CCCC2)cc1C (stereo unspecified) | 0.581% | 
COc1cc(=O)n(-c2ccc(C)cc2)nc1C(=O)Nc1cccc(Cl)c1C | 4.75% | 
Cc1[nH]n(C(N)=S)c(=O)c1N=Nc1ccc(Cl)cc1Cl | -80.5% | 
O=C(NNC(=O)C1(c2ccc(Br)cc2)CCCC1)c1ccccc1 | -11.9% | 
CCOc1ccc(C(=O)NC(=S)Nc2ccc(N3CCOCC3)c(Cl)c2)cc1[N+](=O)[O-] |  | 14.1 µM (active)
CN(C)S(=O)(=O)c1ccc(C(=O)NCCN=C2NS(=O)(=O)c3ccccc32)cc1 | 1.56% | 
CC1CC(C)(C)NC(=S)N1CCC(=O)N1CCN(Cc2ccccc2)CC1 (stereo unspecified) | -2.83% | 
COc1ccc2nc(N3CCCC(O)C3)c(C#N)cc2c1 (stereo unspecified) |  | 50.1 µM (active)

SMILES | activity change, negative = inhibition | Potency
c1ccc(C(=NNc2nc3ccccc3s2)c2ccccn2)cc1 |  | 44.7 µM (active)
CC(=O)Nc1ccc2c3c(ccc([N+](=O)[O-])c13)CC2 | -4.52% | 
COc1ccc(-c2nc3ccccc3n2CCC(C)C)cc1OC | 0% | 
CCOC(=O)N1CCN(C(=S)Nc2ccc(C)cc2C)CC1 | 0.181% | 
CC(Sc1ccc2c(c1)OCCCO2)C(=O)O (stereo unspecified) | -2.01% | 
Cc1noc(C)c1-c1cc(NCc2cccnc2)ncn1 |  | 31.6 µM (active)
CCN(C(=O)CCc1c[nH]c2ccccc12)c1ccc(F)cc1 | -27.9% | 
O=C(NC1CCS(=O)(=O)C1)c1cc2ccccc2oc1=O (stereo unspecified) | -5.29% | 
CC(C)N1C(=O)C2(CCCC2)C1C(=O)Nc1ccc2c(c1)N(C)CCC2 (stereo unspecified) | 71.1% | 
O=c1[nH]c(CCl)nc2cc(-c3ccc(Cl)cc3)sc12 | 106% | 
CCCn1c(-n2nc(C)cc2C)nc2c1c(=O)n(CCN1CCCCC1)c(=O)n2C | -4.67% | 
O=C(COC(=O)c1cc2ccccc2cc1O)Nc1ccc(Cl)cc1C(F)(F)F | 6.37% | 
Cc1ccccc1N1CCCN(Cc2ccccc2OCCO)CC1 | 29.5% | 
CCc1c(C)sc(NC(=O)C2c3ccccc3Oc3ccccc32)c1C(=O)OC(C)C | 0% | 
COCCNc1cc(-c2c(C)noc2C)ncn1 |  | 39.8 µM (active)
O=C(OCCN1C(=O)c2ccccc2C1=O)Oc1ccccc1 | 21.2% | 
Cc1ccc(C2C=C(c3ccc(Cl)cc3)Nc3nc(NC(=O)CCC(=O)O)nn32)cc1 (stereo unspecified) | 39.4% | 
O[C@H]1C[C@H](c2ccc(Cl)cc2)N(Cc2cccs2)C[C@@H]1n1cc(C2CC2)nn1 |  | 44.7 µM (active)
Cc1nc(SC(C)C(=O)Nc2cccc(C#N)c2)n(CC(C)C)c1C (stereo unspecified) | 1.37% | 
CS(=O)(=O)Nc1ccc([C@H]2OCC(=O)N(C3CCOCC3)[C@@H]2CO)cc1 | 10.1% [at 176 µM] | 
CCOC(=O)c1ccc(Nc2c(C(=O)OCC)cnc3ccc(OCC)cc23)cc1 | -26.7% | 
Cc1ccc(C)c(C(C)NC(=S)NCc2ccc(Cl)cc2)c1 (stereo unspecified) |  | 31.6 µM (active)
